Reference: PubChem BioAssay (NCI)
Compounds without any hit were thinned out: in the full panel of roughly 83,000, 20% have a hit.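 The endpoint reported here, percent growth, reads 100 for growth as untreated, 0 for no net growth and -100 for all cells dead.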 The source made the active and inactive calls. How the source made its calls: active means growth percent below 10; inactive means the rest.

Columns and labels:
Experiment in all cases: NCI-60 one-dose screen, 48 h (100 = growth as untreated, 0 = no growth, -100 = all killed)
Conditions in all cases: 10 µM unless noted
[1] = system: SK-MEL-2 melanoma
[2] = system: EKVX NSCLC
[3] = system: SN12C renal
[4] = system: UO-31 renal
[5] = system: TK-10 renal
[6] = system: ACHN renal
[7] = system: A498 renal
[8] = system: MOLT-4 leukemia
[9] = system: SR leukemia
[10] = system: RPMI-8226 leukemia
[11] = system: OVCAR-8 ovarian
[12] = system: OVCAR-5 ovarian
[13] = system: OVCAR-4 ovarian
[14] = system: SK-OV-3 ovarian
[15] = system: IGROV1 ovarian
[16] = system: OVCAR-3 ovarian
[17] = system: HS 578T breast
[18] = system: T-47D breast
[19] = system: CCRF-CEM leukemia
[20] = system: NCI/ADR-RES ovarian

Measured: growth

C=C1C(=O)O[C@H]2[C@H]1CC/C(COC(=O)CCCCC(=O)OC/C1=C/CC[C@@]3(C)O[C@H]3[C@H]3OC(=O)C(=C)[C@@H]3CC1)=C\CC[C@@]1(C)O[C@@H]21
inactive: [1] 71.9% | [2] 59.1% | [3] 27.8% | [4] 45.8% | [5] 25.2% | [6] 12.6% | [7] 124% | [8] 10.3% | [11] 49.7% | [12] 115% | [13] 82.3% | [14] 85.6% | [15] 39.4% | [16] 18.6% | [17] 82.7% | [18] 38.6%
active: [9] 2.3% | [10] 5.66%

CCOC(=O)c1ccc(Nc2ncnc3ccc(NC(=O)c4ccccc4)cc23)cc1
inactive: [1] 86.6% | [2] 80.3% | [3] 102% | [4] 72.6% | [5] 65.4% | [6] 93.5% | [19] 91.2% | [8] 63.8% | [9] 73.8% | [10] 69.2% | [11] 86.7% | [12] 96.2% | [13] 89.2% | [14] 100% | [15] 103% | [16] 94.4% | [20] 86.8% | [18] 65.6%
active: [17] -95%

COc1ccc2[nH]c(=O)c(/C=C/C(=O)c3ccccc3OC)cc2c1
active: [1] -2.52% | [3] 8.57% | [19] 7.53% | [9] 2.69% | [10] 5.61% | [11] 1.18% | [14] 6.12% | [16] 8.25% | [17] 8.33% | [18] -2.02%
inactive: [2] 37.8% | [4] 23.6% | [5] 42% | [6] 38.8% | [8] 10.9% | [12] 12.1% | [13] 50.8% | [15] 14.5% | [20] 10.4%

O=C1CC(c2ccc(O)c(O)c2)Oc2cc(O)c([C@@H]3O[C@H](CO)[C@@H](O)[C@H](O)[C@H]3O)c(O)c21 (stereo partly specified)
inactive: [1] 104% | [2] 99.5% | [3] 98.7% | [4] 103% | [5] 106% | [6] 102% | [19] 97.3% | [8] 100% | [9] 98.6% | [10] 99.3% | [11] 101% | [12] 98.7% | [13] 101% | [14] 103% | [15] 109% | [16] 104% | [17] 105% | [20] 110% | [18] 95.8%

Cc1nc(C)c(C)nc1C
inactive: [1] 97.9% | [2] 109% | [3] 101% | [4] 93.4% | [5] 95.7% | [6] 114% | [19] 89.5% | [8] 99.8% | [9] 108% | [10] 104% | [11] 91.8% | [12] 115% | [13] 114% | [14] 96.5% | [15] 108% | [16] 109% | [17] 85.6% | [20] 109% | [18] 92.5%

COc1cc(C)ccc1Oc1nc(Nc2ccc(N3CCOCC3)cc2)ncc1N=Cc1cc(C(F)(F)F)cc(C(F)(F)F)c1
inactive: [1] 70.2% | [2] 81.7% | [3] 80.3% | [4] 47.6% | [5] 81.6% | [6] 56.3% | [19] 82% | [8] 44.7% | [9] 49.7% | [10] 69.7% | [11] 63% | [12] 75.7% | [13] 71% | [14] 43.3% | [15] 33.4% | [16] 76.5% | [17] 61.9% | [20] 69.9% | [18] 57.7%

CCOC(=O)c1c(C)nc2c(c1N)/C(=C/c1cccs1)C(=O)N2c1ccc(OC)cc1
inactive: [1] 33% | [2] 49.8% | [3] 39.4% | [4] 16.5% | [5] 35.7% | [6] 31.5% | [19] 92.2% | [8] 80.5% | [9] 55.8% | [10] 74.5% | [11] 20.5% | [12] 102% | [13] 13.9% | [14] 36.6% | [15] 45.7% | [16] 32.3% | [17] 25% | [20] 29% | [18] 19%

CCCCn1c(=O)c(/C=C/C(=O)/C=C/c2ccc(O)c(OC)c2)cc2ccc(Cl)cc21
inactive: [1] 42.1% | [2] 40.1% | [3] 12.3% | [5] 54.2% | [6] 19.9% | [12] 49.6% | [13] 26.1% | [14] 59.2% | [17] 47.8% | [20] 14.8% | [18] 25.3%
active: [4] 6.03% | [19] 2.91% | [8] 8.28% | [9] 3.78% | [10] -14.2% | [11] -4.03% | [15] 6.29% | [16] -26.2%

CC[C@H](Nc1ncnc2nc[nH]c12)c1nc2cccc(CC(=O)c3ccc(C(=O)NO)cc3)c2c(=O)n1-c1ccccc1
inactive: [1] 77.5% | [2] 90.6% | [3] 84% | [4] 87.4% | [5] 88.1% | [6] 102% | [7] 74% | [8] 66.8% | [9] 67.6% | [10] 45.1% | [11] 81.3% | [12] 97.9% | [13] 78.3% | [14] 98.8% | [16] 76.9% | [17] 72% | [20] 94% | [18] 50.7%

CC1CCN(CCCCCOc2ccc3oc4cc(Cl)ccc4c(=O)c3c2)CC1
inactive: [1] 88% | [2] 83.8% | [3] 63.5% | [4] 67.7% | [5] 78% | [6] 83.1% | [19] 65.5% | [8] 29.7% | [9] 16.5% | [10] 50.4% | [11] 73.6% | [12] 64.8% | [13] 75.2% | [14] 96.5% | [15] 51.8% | [16] 73.3% | [17] 84.8% | [20] 70.8% | [18] 64.6%

C#CCOC(=O)[C@]1(C)CCC[C@]2(C)[C@H]3C[C@H]4C(C(C)C)=C[C@]3(CC[C@H]21)[C@@H]1C(=O)CCC(=O)[C@@H]14
inactive: [1] 88.2% | [2] 76.1% | [3] 86.8% | [4] 74.7% | [5] 90.7% | [6] 93.5% | [19] 67.1% | [8] 73.5% | [9] 64.9% | [10] 67.9% | [11] 90.5% | [12] 93.8% | [13] 73.9% | [14] 78.9% | [15] 78.3% | [16] 95% | [17] 80.8% | [20] 81.5% | [18] 66.7%

Cc1ccc2nc3nc4ccc[nH]c4cc3c2c1
inactive: [1] 113% | [2] 56.8% | [3] 105% | [4] 65.8% | [5] 46.9% | [6] 81.8% | [19] 98.9% | [8] 119% | [9] 18.1% | [10] 49.3% | [11] 99.7% | [12] 90.9% | [13] 65.8% | [14] 89.2% | [15] 68.2% | [16] 77.6% | [17] 90.2% | [20] 99.9% | [18] 10.3%

CCCCC(=O)Nc1c(C(=O)Nc2ccccc2)sc2nc3c(cc12)C(OC(=O)CCCC)CCC3 (stereo unspecified)
active: [9] -10.6%
inactive: [1] 93.8% | [2] 91.9% | [3] 96.9% | [4] 89% | [5] 98.2% | [6] 115% | [7] 64.7% | [8] 75.9% | [10] 48.9% | [11] 84.7% | [12] 111% | [13] 36.7% | [14] 108% | [16] 102% | [17] 89.5% | [20] 79.3% | [18] 79%

Cc1cc(C)cc(Nc2nccc(-c3c(-c4ccc(F)cc4)ncn3C3CCNCC3)n2)c1
inactive: [1] 21.4% | [2] 27.4% | [3] 16.5% | [5] 17.8% | [7] 53.2% | [12] 35.2% | [13] 30.3% | [17] 24.3% | [20] 15.3% | [18] 15.2%
active: [4] -28.6% | [6] 4.78% | [8] -14.2% | [9] -31% | [10] -3.31% | [11] -24.8% | [14] 9.09% | [15] -40.1% | [16] 5.97%

COc1ccc(OCC(=O)OC(C)C)cc1
inactive: [1] 109% | [2] 99% | [3] 96.8% | [4] 89.6% | [5] 92.9% | [6] 108% | [19] 112% | [8] 91.1% | [9] 91.9% | [10] 106% | [11] 105% | [12] 99.6% | [13] 101% | [14] 112% | [15] 103% | [16] 99.1% | [17] 100% | [20] 93.3% | [18] 101%

O=C1C(Cl)=C(Nc2ccc3c(c2NC2=C(Cl)C(=O)c4ccccc4C2=O)C(=O)c2ccccc2C3=O)C(=O)c2ccccc21
inactive: [1] 40.8% | [2] 34.5% | [4] 23.1% | [5] 77.3% | [6] 29.2% | [19] 17.8% | [9] 13.3% | [10] 28.1% | [11] 22.3% | [14] 90.3% | [17] 42.2% | [18] 10.5%
active: [3] 4.99% | [8] 8.53% | [12] 3.29% | [13] -12% | [15] 6.05% | [16] -2.06% | [20] 7.89%
